The nature of assay [1]: BET inhibitor-based combinations targeting novel dependencies in MECOM-rearranged (r) AML: OCI-AML3 cell line (AID 2202232). Also: nearly all actives have a fitted effect of over 35% in size. To be noted: Potency: OCI-AML3 viability. In outline: (§1)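 Readout: CellTiter-Glo luminescence. Exposure: 48 h, 11 concentrations, 500 cells/well. Metric: AUC and within-line Z-AUC after DMSO/empty-well normalization.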
Assay [2] in a line: BET inhibitor-based combinations targeting novel dependencies in MECOM-rearranged (r) AML: MV-4-11 cell line (AID 2202233). Also: nearly all actives have a fitted effect of over 45% in size. In outline:
(§2)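 Seeding density was 500 cells/well, and drug exposure lasted 48 hr under standard culture conditions. Read-out used CellTiter-Glo reagent with a 15 min room-temperature incubation before luminescence measurement; AUC and Z-AUC summarize the normalized responses.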

Assay [3] is described as follows: BET inhibitor-based combinations targeting novel dependencies in MECOM-rearranged (r) AML: HNT-34 cell line (AID 2202234). Also: nearly all actives have a fitted effect of over 35% in size. In outline:
as §2

Assay [4] is described as follows: BET inhibitor-based combinations targeting novel dependencies in MECOM-rearranged (r) AML: UCSD-AML1 cell line (AID 2202235). Also: nearly all actives have a fitted effect of over 40% in size. In a few lines: as §2
Assay [5] can be described thus: BET inhibitor-based combinations targeting novel dependencies in MECOM-rearranged (r) AML: AML-191 cell line (AID 2202236; also: nearly all actives have a fitted effect of over 35% in size). In outline: as §1
A short description of assay [6]: BET inhibitor-based combinations targeting novel dependencies in MECOM-rearranged (r) AML: AML-194 cell line (AID 2202237; also: nearly all actives have a fitted effect of over 40% in size). In a few lines: as §1

Each structure is given as a SMILES string. Records with an inconclusive call do not appear. Calls of active or inactive are those of the source. Calls follow the shape of the dose curve; as a rule, active = well fitted curve in the direction sought with a large enough effect; inconclusive = small, poorly fitted or top-dose-only effect, or another doubt; inactive = no such curve, though single readings can be large; an effect the other way counts as inactive or inconclusive.
Potency is read from the fitted curve at half-maximal effect.

In the case of `CC1(C)CCC2(CC1)N[C@@H](C(=O)N[C@@H]1CC[C@@H](C(N)=O)OC1)[C@H](c1ccnc(Cl)c1F)[C@]21C(=O)Nc2cc(Cl)ccc21`, the Potency is 715 nM (active) in assay [1]; 71.5 nM (active) in assay [2]; 160 nM (active) in assay [3]; 201 nM (active) in assay [4]; 358 nM (active) in assay [5]; 637 nM (active) in assay [6].
Consider `Cc1ccc(-c2nn(C(C)(C)CNC(=O)c3ccncc3)c3ncnc(N)c23)cc1`, for which the Potency is 16600 nM (active) in assay [1]; 11800 nM (active) in assay [2]; 8330 nM (active) in assay [3]; 7420 nM (active) in assay [4]; 7420 nM (active) in assay [5]; 7420 nM (active) in assay [6].
As to `COc1cc(NS(C)(=O)=O)ccc1Nc1c2ccccc2nc2ccccc12`, the Potency is 372 nM (active) in assay [1]; 66.1 nM (active) in assay [2]; 372 nM (active) in assay [3]; 417 nM (active) in assay [4]; 742 nM (active) in assay [5]; 742 nM (active) in assay [6].
For `COc1ccc(-c2ccc3c(N4CCOC[C@@H]4C)nc(N4CCOC[C@@H]4C)nc3n2)cc1CO`, the values for the Potency in assay [1] and in assay [2] were 148 nM (active) and 132 nM (active), respectively.
For `CC1(C)S[C@H]2[C@H](NC(=O)[C@@H](N)c3ccc(O)cc3)C(=O)N2[C@H]1C(=O)O`, the Potency result in assay [1], in assay [2], in assay [3], in assay [4], in assay [5] and in assay [6] was “inactive” each time.
For the compound `CC(C)(C)C[C@H]1N[C@@H](C(=O)NC2CCC(O)CC2)[C@H](c2cccc(Cl)c2F)[C@@]12C(=O)Nc1cc(Cl)ccc12` (stereo partly specified), the Potency in assay [1] is 4170 nM (active); in assay [2], 742 nM (active); in assay [3] it was 934 nM (active); in assay [4], 1660 nM (active); in assay [5], 2350 nM (active); in assay [6], 3320 nM (active).
`O=c1cc(-c2cccc3c2Sc2ccccc2S3)oc(N2CCOCC2)c1`: the values for the Potency in assay [1] and in assay [2] were 13200 nM (active) and 18600 nM (active), respectively.
Turning to `CC(c1cc2ccccc2s1)N(O)C(N)=O` (stereo unspecified), the Potency entry in assay [1], in assay [2], in assay [3], in assay [4], in assay [5] and in assay [6] was “inactive” throughout.
With `CN(C)CCCOc1ccc(-c2ccc3ncc4c(c3c2)n(C2CCOCC2)c(=O)n4C)cn1`, the Potency is 7230 nM (active) in assay [1], 4070 nM (active) in assay [2] and 2570 nM (active) in assay [3].
In the case of `Nc1n[n+]([O-])c2ccccc2[n+]1[O-]`, the Potency in assay [1] was 18600 nM (active); in assay [2], 13200 nM (active); in assay [3] it was 16600 nM (active); in assay [5], 18600 nM (active). Besides, in assay [4], the Potency entry is “inactive”.
In the case of `COc1ccc(COc2ccc(Cc3cnc(N)nc3N)cc2OC)cc1`, in assay [2], the Potency result is “inactive”.
`CCCCOc1ccc(CC(=O)NO)cc1`: the figures for the Potency in assay [1], in assay [3] and in assay [6] were 13200 nM (active), 20900 nM (active) and 23500 nM (active), respectively.
In the case of `COC(=O)N[C@H](C(=O)N1CCC[C@H]1c1ncc(-c2ccc(-c3ccc(-c4cnc([C@@H]5CCCN5C(=O)[C@@H](NC(=O)OC)C(C)C)[nH]4)cc3)cc2)[nH]1)C(C)C`, the Potency entry in assay [1] and in assay [4] was “inactive” each time.
For the compound `C=CC(=O)N1CCC[C@H](n2c(=O)n(-c3ccc(Oc4ccccc4)cc3)c3c(N)ncnc32)C1`, the Potency result in assay [1] and in assay [4] was “inactive” each time. Also, the Potency in assay [3] is 16600 nM (active).
For `COc1cccc(-c2c(C)n(Cc3c(F)cccc3C(F)(F)F)c(=O)n(C[C@H](NCCCC(=O)O)c3ccccc3)c2=O)c1F`, in assay [1], the Potency is 7420 nM (active). The Potency result in assay [2] and in assay [6] was “inactive” throughout.
Turning to `CC(C)n1cnc2c(NCCCCCCNC(=O)OC(C)(C)C)nc(NCCO)nc21`, the Potency in assay [2] was 16600 nM (active).
Consider `Cn1cc(C2=C(c3cn(C)c4cc([N+](=O)[O-])ccc34)C(=O)NC2=O)c2ccccc21`, for which the Potency was 662 nM (active) in assay [1], 833 nM (active) in assay [4], 662 nM (active) in assay [5] and 417 nM (active) in assay [6].
With `CC(=O)Nc1ccc(C(=O)NC(C)(C)C)cc1`, the Potency entry in assay [1], in assay [3], in assay [4], in assay [5] and in assay [6] was “inactive” in each case.
With `CNC(=O)[C@H]1O[C@@H](n2cnc3c(NCc4cccc(I)c4)nc(Cl)nc32)[C@H](O)[C@@H]1O`, the Potency entry in assay [1], in assay [4], in assay [5] and in assay [6] was “inactive” in each case.
Consider `CC[C@H](NC(=O)[C@H](C)NC)C(=O)N1C[C@@H](O)C[C@H]1Cc1c(-c2[nH]c3cc(F)ccc3c2C[C@@H]2C[C@H](O)CN2C(=O)[C@H](CC)NC(=O)[C@H](C)NC)[nH]c2cc(F)ccc12`, for which, in assay [1], the Potency result is “inactive”. Also, the Potency in assay [4] was 332 nM (active); in assay [5], 742 nM (active); in assay [6], 1180 nM (active).
For `C#Cc1cccc(Nc2ncnc3cc4c(cc23)OCCOCCOCCO4)c1`, in assay [1], the Potency result was “inactive”. Besides, the Potency in assay [3] is 18600 nM (active).
In the case of `CCNc1cc(NC2CCC(O)CC2)nc(Nc2ccc3c(ccn3Cc3ccccc3)c2)n1` (stereo unspecified), the Potency entry in assay [1], in assay [3] and in assay [5] was “inactive” in each case.
`CNC(=O)c1c(C)oc2cc(Oc3ncnc4cc(OC)c(OC)cc34)ccc12`: the Potency result in assay [1], in assay [3], in assay [4], in assay [5] and in assay [6] was “inactive” throughout.
Consider `CC(C)n1c(/C=C/[C@H](O)C[C@H](O)CC(=O)O)c(-c2ccc(F)cc2)c2ccccc21`, for which the Potency in assay [1] is 3320 nM (active); in assay [3], 8330 nM (active); in assay [4] it was 11800 nM (active).

These data come from PubChem BioAssay (NCATS).
